Results from PubChem BioAssay AID504843 (Broad Institute, 2011).
About 360 (30%) of roughly 1,200 compounds were called active. The list is a sample of the results. Entries with a potency or affinity are not part of this list. Values without a mark were called inactive. How the calls were made is not given here.

Assay: bacterial growth inhibition, dose response, counter-screen, BacTiter-Glo luminescence, cherry-picked samples (AID 504843);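 further: growth measured after 8 h incubation at 30 °C; 0% = median of sample compound wells and -100% = antibiotic control wells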
Conditions: BacTiter-Glo ATP luminescence; series mostly up to 15 µM; activity change, negative = inhibition: at the top concentration

Row | SMILES | activity change, negative = inhibition [%]
1 | CCOc1ccc(-c2cn(-c3ccc(OC)cc3)c(SC)n2)cc1 | 4.67
2 | COC(=O)C1=CN(C(C)C)C=C(C(=O)OC)C1c1cccc(OC)c1 | -0.278
3 | COc1cccc(NC(=O)Nc2cnccn2)c1 | 17.8
4 | CCOc1ccc2[nH]c(C)c(CN3CCCCC3)c(=O)c2c1 | 0.19
5 | CCSC1=C(C#N)C(c2ccc(Cl)cc2)C2=C(CCCC2=O)N1 (stereo unspecified) | -2.99
6 | CC(C)N1C(=O)NC2(c3ccccc3)N(C)C(=O)N(C)C12c1ccccc1 (stereo unspecified) | 3.92
7 | O=C(N1CCCC1)C12CC3CC(C1)CC(C(=O)N1CCCC1)(C3)C2 | -9.58
8 | CN(C)c1ccc(C(=O)C(O)c2ccc(C(C)(C)C)cc2)cc1 (stereo unspecified) | -7.55
9 | CN(C)S(=O)(=O)n1cc(/C=C(\NC(=O)c2ccccc2F)C(=O)N2CCOCC2)c2ccccc21 | 0.486
10 | O=C(NCc1ccc2c(c1)OCO2)c1c(O)c2cccc3c2n(c1=O)CCC3 | 8.33
11 | CCOc1ccccc1NC(=O)NCc1ccc2c(c1)OCO2 | 12
12 | COCCNc1nc(N)c([N+](=O)[O-])c(NCC2CCCO2)n1 (stereo unspecified) | 13.3
13 | Cn1ccc(=Nc2ccc(NC(=O)c3ccc(N=c4ccn(C)c5ccc([N+](=O)[O-])cc45)cc3)cc2)cc1 | 8.29
14 | Cc1cc(=O)[nH]c(SCC(=O)NCc2ccc3c(c2)OCO3)n1 | -3.42
15 | Clc1ccccc1CSc1nnc(-c2cccnc2)n1Cc1ccco1 | -1.87
16 | N=C(N)c1ccc(/C=C/c2ccc(C(=N)N)cc2O)cc1 | 10.4
17 | O=C(Nc1ccc2c(c1)OCCO2)c1ccc(Cl)c(S(=O)(=O)N2CCCCC2)c1 | 11.6
18 | O=C(C1CCCN(S(=O)(=O)c2cccnc2)C1)N1CCn2c1nc1ccccc12 (stereo unspecified) | -1.21
19 | Cc1c(NC(=O)Nc2ccccc2)cccc1[N+](=O)[O-] | 11.4
20 | CCOC(=O)c1sc(C)c2c1NC(C)(c1ccccc1)NC2=O (stereo unspecified) | -12.4
21 | COc1ccc(CN2CSC(=S)N(Cc3ccccc3)C2)cc1 | 2.29
22 | Cc1nc(Nc2ccc(Cl)cc2Cl)sc1C(=O)Nc1ccccc1 | -6.74

Row | SMILES | activity change, negative = inhibition [%]
23 | CC(C)(C)c1nnc(NC(=O)NS(=O)(=O)c2ccccc2)s1 | 12.1
24 | O=C(NCc1cccnc1)C(=O)NCC1OCCN1S(=O)(=O)c1ccc(F)cc1 (stereo unspecified) | -3.66
25 | Cc1cc(C(=O)NNC(=O)c2ccc(F)cc2)c(C)s1 | 11.2
26 | O=C(c1n[nH]c2ccccc12)N1CCOCC1 | -3.98
27 | CCN(CC)CC(=O)N(CC(=O)Nc1c(C)cc(C)cc1C)C1CCCCC1 | 6.71
28 | CCCCN(C)C(=O)c1cc2cc([N+](=O)[O-])cc(OC)c2oc1=O | 16.6
29 | CCOC(=O)c1sc(Nc2nc3ccc(OC)cc3s2)cc1C | -1.02
30 | COc1ccc(OC)c(NC(=O)NCc2cccnc2)c1 | 1.13
31 | COc1ccc(S(=O)(=O)N2CCC(C(=O)NCc3cccnc3)CC2)cc1OC | 9.42
32 | COc1ccc(C(=O)OC(C)CN2CCN(C)CC2)cc1 (stereo unspecified) | -6.2
33 | CC(=O)c1ccc(NC(=O)CSc2nc(N3CCOCC3)nc(N3CCOCC3)n2)cc1 | -8.88
34 | NC(=O)C1CCN(C(=O)CSc2nc3ccccc3o2)CC1 | -10.7
35 | CCCCNC(=O)NNC(=O)c1ccc(F)cc1 | 17.9
36 | COc1ccc(C2OC(=O)CC2C(=O)NCc2ccc(F)cc2)cc1OC (stereo unspecified) | 11.5
37 | O=C(NC(=S)N1CCc2ccccc21)c1ccccc1Cl | 3.89
38 | CCOC(=O)N1CCN(c2ccc(C(=O)CC)cc2F)CC1 | 1.6
39 | O=C(O)Cn1cc(C(=S)N2CCOCC2)c2ccccc21 | 1.11
40 | COCCn1c(=NC(=O)c2ccc3c(c2)OCCO3)sc2cc(S(N)(=O)=O)ccc21 | 12.3
41 | CCOC(=O)C1=C(C)c2ccccc2OC1(C(=O)OCC)C(C)C (stereo unspecified) | 12
42 | CCOc1ccc(S(=O)(=O)Nc2cc(Cl)ccc2O)cc1 | 0.342
43 | Cc1ccc(NC(=O)CCCc2nc3ccccc3s2)c(O)c1 | -5.14
44 | O=C(COc1ccc2c3c(c(=O)oc2c1)CCCC3)NCCCn1ccnc1 | -22.2

Row | SMILES | activity change, negative = inhibition [%]
45 | O=C(N/N=C/c1cn(-c2cccs2)nc1-c1ccccc1)c1ccccc1O | 13.5
46 | Oc1c(Cl)cc(Cl)cc1C1Nc2ccccc2-n2cccc21 (stereo unspecified) | -4.71
47 | COc1ccc(N(C2=NCCCS2)S(=O)(=O)c2ccc(C(C)(C)C)cc2)cc1 | -5
48 | Cc1cc(C(=O)CN2C(=O)C3CC=CCC3C2=O)c(C)n1-c1ccccc1 (stereo unspecified) | 12.8
49 | C=C(C)CSc1nnc(-c2ccc(OC)c(OC)c2)n1N | 9.53
50 | CCCCC1C(=O)N(c2ccccc2)N(c2ccc(O)cc2)C1=O (stereo unspecified) | 16.9
51 | CCCCOc1ccc(C2CC(=O)N(C)C2=O)cc1 (stereo unspecified) | 12.5
52 | CO[C@H]1/C=C/O[C@@]2(C)Oc3c(C)c(O)c4c(O)c(c5c(c4c3C2=O)NC2(CCN(CC(C)C)CC2)N=5)=NC(=O)/C(C)=C\C=C\[C@H](C)[C@H](O)[C@@H](C)[C@@H](O)[C@@H](C)[C@H](OC(C)=O)[C@@H]1C | 13.9
53 | CCc1cccc(CC)c1NC(=S)NCC(c1cccnc1)N(C)C (stereo unspecified) | -1.21
54 | CCCCNC(=O)COC(=O)CCC(=O)c1cccs1 | -2.41
55 | O=C(CCCn1c(=O)[nH]c2ccsc2c1=O)N1CCCCC1 | -13.5
56 | Cc1n[nH]c(=O)nc1N1CCc2ccccc2C1 | -11.8
57 | CCOc1nc(Nc2ccc(OC)c(Cl)c2)nc(OCC)n1 | -13.6
58 | CC1=NN(c2ccccc2)C(=O)C1c1ccccc1 (stereo unspecified) | -7.25
59 | Cc1ccc(OC(=O)c2cc(=O)c3ccccc3o2)cc1 | 11.8
60 | COc1cccc(-c2nn3c(-c4ccccn4)nnc3s2)c1 | -8.38
61 | Clc1ccc(-c2nnc3c4ccccc4nc(N4CCOCC4)n23)cc1Cl | 4.28
62 | CC(C)n1ncc2c(C(=O)N3CCN(Cc4ccc(Br)s4)CC3)cc(C3CC3)nc21 | -10.1
63 | CC(=O)c1c(C)[nH]c(C(=O)Nc2ccccc2N2CCOCC2)c1C | 6.19
64 | Cc1ccc(CS(=O)(=O)CCC(=O)NCCCN2CCCC2)cc1 | -7.04
65 | CCCn1c(N)c(C(=O)CSc2nnnn2-c2ccc(O)cc2)c(=O)n(C)c1=O | -2.28
66 | CCc1nnc(NC(=O)C2CCC2)s1 | -4.19

Row | SMILES | activity change, negative = inhibition [%]
67 | COCC(=O)Nc1ccccc1Br | 6.59
68 | COc1cc(CN(C2CCCCC2C)S(=O)(=O)c2ccc(S(=O)(=O)NC3CC3)cc2)cc(OC)c1OC (stereo unspecified) | -4.38
69 | COc1ccc(-c2cc([C@H]3[C@@H]4C=CCC[C@@]4(C)C(=O)N3Cc3ccccc3)ccc2F)cc1 | 7.72
70 | NS(=O)(=O)c1ccc(CCNc2nc(C(F)(F)F)nc3ccccc23)cc1 | 12
71 | Cc1ccnc(NC(c2cccnc2)c2ccc3cccnc3c2O)c1 (stereo unspecified) | -11.9
72 | CCCOc1cc(C)c(S(=O)(=O)N2CCN(C)CC2)cc1C | -15.3
73 | O=C1CN(C(=O)COC(=O)c2cc(S(=O)(=O)N3CCOCC3)ccc2Cl)c2ccccc2N1 | 9.82
74 | Cc1ccc(C)c(NC(=S)N(CCc2ccncc2)C(C)C)c1 | 7.28
75 | CC(C)Cc1ccc(CN2CCCC(NC(=O)Cn3cnnn3)C2)cc1 (stereo unspecified) | 7.33
76 | COc1cccc(CN2CC(C(=O)NCCOc3cccnc3)CCC2=O)c1 (stereo unspecified) | -2.68
77 | COCc1cc(CNC(=O)C2CCC(=O)N(Cc3ccccc3OC)C2)[nH]n1 (stereo unspecified) | 11.7
78 | CC(C)C[C@@H](CN1CCC[C@@H]1CN1C(=O)C(=O)NC[C@@H]1Cc1ccccc1)N1C[C@H](Cc2ccc(O)cc2)N(CC2CCCCC2)C(=O)C1=O | -2.65
79 | Cc1cc(Nc2nc3ccccc3nc2Cl)n(-c2ccccc2C)n1 | -19.4
80 | Cc1cc(C)cc(CSc2nnc(C)c(=O)[nH]2)c1 | 12.2
81 | Cc1ccc(C)n1-c1ccc(-c2ccnc(N)n2)cc1 | -7.48
82 | O=C(CCNS(=O)(=O)c1ccccc1C(F)(F)F)NCCCN1CCOCC1 | 10.8
83 | COc1ccc(S(=O)(=O)N(C)c2ccc(C(=O)N3CCOCC3)cc2)cc1 | -3.06
84 | COc1cccc(CNC(=O)CN2C(=O)CCSc3ccc(S(=O)(=O)N4CCCC4)cc32)c1 | 15.1
85 | COC(=O)/C(=C/c1ccco1)NC(=O)c1ccccc1 | 16.3
86 | COc1ccc(-n2c(O)c(/C=N/NS(=O)(=O)c3cccc([N+](=O)[O-])c3)c3ccccc3c2=O)cc1OC | -16.4
87 | O=C(N/C(=C/c1cccc([N+](=O)[O-])c1)C(=O)N1CCOCC1)c1ccc(Br)cc1 | -4.16
88 | Nc1cc(OC(=O)c2ccc(F)cc2)nn1S(=O)(=O)c1ccc(F)cc1 | 8.53

Row | SMILES | activity change, negative = inhibition [%]
89 | CCc1nc2ccccc2c(C(=O)OC2CCOC2=O)c1C (stereo unspecified) | -24.9
90 | c1ccc(NC(=NCc2ccco2)c2ccccc2)cc1 | -3.37
91 | O=C(O)c1cccc(NC(=O)c2ccccc2)c1 | -1.77
92 | CC(C)c1c(C(=O)N/N=C/C2CC=CCC2)nnn1-c1nonc1N (stereo unspecified) | -11.7
93 | O=C(CN1CCN(c2ccccc2F)CC1)NC(=O)NCc1ccccc1 | -10.5
94 | O=C(O)c1ccc(CSc2nnc(-c3ccncc3)n2-c2ccc(Cl)cc2)cc1 | -3.41
95 | Cc1nc(N2CCN(S(=O)(=O)c3ccc(Br)cc3)CC2)c2c(C)c(C)sc2n1 | -5.15
96 | COC(=O)c1sc(NC(=O)CSc2nnnn2-c2ccc(C)cc2C)nc1C | 4.55
97 | CCCc1cc(=O)[nH]c2nnc(SCC(=O)Nc3ccc4c(c3)OCCO4)n12 | 0.067
98 | COc1ccccc1NS(=O)(=O)c1ccc2[nH]c(=S)oc2c1 | 3.6
99 | c1ccc(C2NCCc3ccccc32)cc1 (stereo unspecified) | 5.25
100 | CCOc1ccc2nc(NC(=O)CN3CCC(n4nnc5cc(F)ccc54)CC3)sc2c1 | 12.9
101 | Cc1cc(C)c2oc(=O)cc(CN3CCN(Cc4ccc5c(c4)OCO5)CC3)c2c1 | -5.29
102 | O=C(Nc1ccc(Oc2ccccc2)nc1)C1CCCCN1Cc1ccc(OCCO)cc1 (stereo unspecified) | 14
103 | COCCCNc1nc2c(c(=O)[nH]c(=O)n2C)n1CC(O)COc1cccc(C)c1 (stereo unspecified) | -1.28
104 | CCC1CCCCN1Cc1nc2c(c(=O)n(C)c(=O)n2C)n1CCCc1ccccc1 (stereo unspecified) | -9.51
105 | CCCNc1nc2c(c(=O)[nH]c(=O)n2C)n1CCCc1ccccc1 | -5.21
106 | COCCn1c(-c2cccc([N+](=O)[O-])c2)nc2c1c(=O)[nH]c(=O)n2Cc1ccccc1 | -0.242
